From PubChem BioAssay AID1159580 (chemical genetic matrix, 2015)
Where “and” joins values, the source holds several entries; their conditions need not be identical. Equal entries are not always repeated. About 2,000 (36%) of roughly 5,500 compounds were called active. Roughly 18% stayed inconclusive and do not appear here. Cut-off read from the data, not from the text of the source: active = normalized growth mostly below about 0.91 (no sharp cut-off); inconclusive = no clear call, values can overlap the other calls; inactive = mostly above about 0.92. Some of the results follow.

Assay: chemical genetic growth profiling, strain panel (AID 1159580);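 note: tested at 20 µM; growth read once vehicle control cultures reached saturation at 30 °C; 1 = growth at the plate median or of vehicle wells; lower values mean less growth of the strain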
Settings: S. cerevisiae deletion strains, growth OD

Measured: normalized growth

O=c1c(O)c(-c2ccccc2)oc2cc(O)ccc12
0.208 (active) and 1.01 (inactive): locus YJL095W, strain BCK1, stronger effect = lower value
0.434 (active) and 1.07 (inactive): locus YHR030C, strain SLT2, stronger effect = lower value
active: locus YAL021C, strain ccr4, stronger effect = lower value 0.572 | locus YAL026C, strain drs2, stronger effect = lower value 0.486 | locus YAL030W, strain snc1, stronger effect = lower value 0.66 | locus YBL061C, strain skt5, stronger effect = lower value 0.685 | locus YBR009C, strain hhf1, stronger effect = lower value 0.597 | locus YBR023C, strain chs3, stronger effect = lower value 0.518 | locus YBR171W, strain sec66, stronger effect = lower value 0.825 | locus YBR229C, strain ROT2, stronger effect = lower value 0.873 | locus YBR231C, strain swc5, stronger effect = lower value 0.572 | locus YBR279W, strain paf1, stronger effect = lower value 0.641 | locus YCL011C, strain gbp2, stronger effect = lower value 0.583 | locus YCL016C, strain dcc1, stronger effect = lower value 0.711 | locus YCL029C, strain bik1, stronger effect = lower value 0.779 | locus YCL061C, strain MRC1, stronger effect = lower value 0.799 | locus YCL069W, strain vba3, stronger effect = lower value 0.864 | locus YDL035C, strain GPR1, stronger effect = lower value 0.432 | locus YDL040C, strain nat1, stronger effect = lower value 0.847 | locus YDL074C, strain BRE1, stronger effect = lower value 0.455 | locus YDL101C, strain DUN1, stronger effect = lower value 0.697 | locus YDL192W, strain arf1, stronger effect = lower value 0.664 | locus YDR001C, strain nth1, stronger effect = lower value 0.887 | locus YDR069C, strain doa4, stronger effect = lower value 0.413 | locus YDR101C, strain arx1, stronger effect = lower value 0.903 | locus YDR137W, strain rgp1, stronger effect = lower value 0.38 | locus YDR150W, strain NUM1, stronger effect = lower value 0.707 | locus YDR162C, strain NBP2, stronger effect = lower value 0.121 | locus YDR297W, strain sur2, stronger effect = lower value 0.77 | locus YDR318W, strain mcm21, stronger effect = lower value 0.708 | locus YDR334W, strain swr1, stronger effect = lower value 0.704 | locus YDR335W, strain msn5, stronger effect = lower value 0.757 | locus YDR388W, stronger effect = lower value 0.759 | locus YDR392W, strain spt3, stronger effect = lower value 0.369 | locus YDR502C, strain sam2, stronger effect = lower value 0.751 | locus YEL003W, strain gim4, stronger effect = lower value 0.754 | locus YEL037C, strain rad23, stronger effect = lower value 0.794 | locus YEL061C, strain CIN8, stronger effect = lower value 0.705 | locus YER015W, strain faa2, stronger effect = lower value 0.454 | locus YER016W, strain bim1, stronger effect = lower value 0.766 | locus YER111C, strain swi4, stronger effect = lower value 0.873 | locus YER155C, strain BEM2 (second series), stronger effect = lower value 0.81 | locus YER155C, strain BEM2, stronger effect = lower value 0.627 | locus YER167W, strain BCK2, stronger effect = lower value 0.676 | locus YFR010W, strain ubp6, stronger effect = lower value 0.62 | locus YGL086W, strain mad1, stronger effect = lower value 0.699 | locus YGL167C, strain pmr1, stronger effect = lower value 0.882 | locus YGL173C, strain kem1, stronger effect = lower value 0.382 | locus YGL240W, strain doc1, stronger effect = lower value 0.675 | locus YGL248W, strain PDE1, stronger effect = lower value 0.506 | locus YGL253W, strain hxk2, stronger effect = lower value 0.508 | locus YGR078C, strain PAC10, stronger effect = lower value 0.586 | locus YGR135W, strain pre9, stronger effect = lower value 0.675 | locus YGR252W, strain gcn5, stronger effect = lower value 0.701 | locus YHR013C, strain ard1, stronger effect = lower value 0.439 | locus YHR027C, strain rpn1, stronger effect = lower value 0.339 | locus YHR079C, strain IRE1 (second series), stronger effect = lower value 0.913 | locus YHR094C, strain hxt1, stronger effect = lower value 0.903 | locus YHR129C, strain ARP1, stronger effect = lower value 0.564 | locus YHR142W, strain chs7, stronger effect = lower value 0.474 | locus YHR200W, strain rpn10, stronger effect = lower value 0.825 | locus YIL066C, strain RNR3, stronger effect = lower value 0.663 | locus YIL073C, strain SPO22, stronger effect = lower value 0.326 | locus YIR030C, strain dcg1, stronger effect = lower value 0.858 | locus YJL092W, strain hpr5, stronger effect = lower value 0.79 | locus YJL095W, strain BCK1 (second series), stronger effect = lower value 0.337 | locus YJL115W, strain asf1, stronger effect = lower value 0.9 | locus YJL129C, strain trk1, stronger effect = lower value 0.809 | locus YJL134W, strain LCB3, stronger effect = lower value 0.844 | locus YJL154C, strain vps35, stronger effect = lower value 0.885 | locus YJL164C, strain tpk1, stronger effect = lower value 0.432 | locus YJL166W, strain qcr8, stronger effect = lower value 0.471 | locus YJL168C, strain set2, stronger effect = lower value 0.902 | locus YJL187C, strain SWE1 (second series), stronger effect = lower value 0.5 | locus YJL187C, strain SWE1, stronger effect = lower value 0.653 | locus YJR043C, strain POL32, stronger effect = lower value 0.387 | locus YJR075W, strain HOC1, stronger effect = lower value 0.571
inactive: locus YBR021W, strain FUR4, stronger effect = lower value 1.05 | locus YCR088W, strain abp1, stronger effect = lower value 0.937 | locus YDL005C, strain med2, stronger effect = lower value 0.941 | locus YDL185W, strain tfp1, stronger effect = lower value 0.928 | locus YDR159W, strain sac3, stronger effect = lower value 0.886 | locus YDR195W, strain ref2 1.07 | locus YEL061C, strain CIN8 (second series), stronger effect = lower value 0.915 | locus YER110C, stronger effect = lower value 0.92 | locus YGL078C, strain dbp3, stronger effect = lower value 0.948 | locus YGL227W, strain vid30, stronger effect = lower value 0.931 | locus YHR079C, strain IRE1, stronger effect = lower value 1.07 | locus YIL125W, strain kgd1, stronger effect = lower value 0.951 | locus YJR066W, strain TOR1, stronger effect = lower value 0.982
